About 79,000 compounds went through this panel and 15% of them were active in at least one assay; those are over-represented in the sample as a whole. Values without a mark were called inactive. The source made the active and inactive calls. Cut-off read from the data, not from the text of the source: active = growth inhibition above about 70%; inactive = the rest.

Experiment [1] can be described thus: NCI Yeast Anticancer Drug Screen. Data for the rad50 strain (AID 155).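 Note: 0% = growth of vehicle-only cultures of the same strain.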 The note with it: S. cerevisiae rad50 strain growth inhibition, stronger effect = higher value. An outline of the steps: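 Cells are treated with compound, grown, and their growth is then scored against vehicle-only cultures of the same repair-deficient yeast strain.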
The nature of experiment [2]: NCI Yeast Anticancer Drug Screen. Data for the mec2-1 strain (AID 157). The conditions noted are these: S. cerevisiae mec2-1 strain, stronger effect = higher value. Summed up: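 Test agents were screened against the mec2-1 yeast strain, with defined DNA repair or cell cycle alteration. Growth was scored as inhibition against vehicle-only controls.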
Experiment [3] in a line: NCI Yeast Anticancer Drug Screen. Data for the sgs1 mgt1 strain (AID 161).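 Note: 0% = growth of cultures given vehicle only.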 The note with it: S. cerevisiae sgs1 mgt1 strain, stronger effect = higher value. Summed up:
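Genetically altered yeast, compound exposure, growth inhibition relative to vehicle.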

Experiment [4] is described as follows: NCI Yeast Anticancer Drug Screen. Data for the cln2 rad14 strain (AID 165).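 Note: 0% = growth equal to vehicle treated cultures.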 The conditions noted are these: S. cerevisiae cln2 rad14 strain, stronger effect = higher value. An outline of the steps: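 Growth of compound-exposed yeast (cln2 rad14 genotype) measured and expressed as inhibition relative to vehicle.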
Experiment [5] can be described thus: NCI Yeast Anticancer Drug Screen. Data for the bub3 strain (AID 167). The conditions noted are these: S. cerevisiae bub3 mutant strain, stronger effect = higher value. Summed up:
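Part of a panel of yeast mutants defective in DNA damage repair or cell cycle regulation. Each strain is grown with compound, and inhibition is calculated relative to solvent-treated cultures.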

A short description of experiment [6]: NCI Yeast Anticancer Drug Screen. Data for the mlh1 rad18 strain (AID 175). The note with it: S. cerevisiae mlh1 rad18 strain growth inhibition, stronger effect = higher value. An outline of the steps: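 In this whole-cell yeast screen, a strain with altered DNA damage repair is challenged with compound, and its growth is measured against matched vehicle-treated controls.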

The mark [7] stands for this setting: at 5.0 µM (retest, dose inferred, filed as 0.5).
Setting [8] is: at 50.0 µM (retest, dose inferred, filed as 5.0).

Regarding `COc1ccc(N=N/N=c2\sc3cc(Cl)ccc3n2C)cc1`, the growth inhibition in experiment [1] (setting [7]) is 29%; in experiment [1] (setting [8]), 57%; in experiment [1] (at 50.0 µM), 36.9%; in experiment [2] (setting [7]) it was 18%; in experiment [2] (setting [8]), 43%; in experiment [2] (at 50.0 µM), 6.15%. The growth inhibition in experiment [3] (setting [7]) is 21%; in experiment [3] (setting [8]), 42%; in experiment [3] (at 50.0 µM), -30.4%; in experiment [4] (setting [7]), 28%; in experiment [4] (setting [8]), 56%; in experiment [4] (at 50.0 µM) it was 30.4%. Also, the growth inhibition in experiment [5] (setting [7]) is 21%; in experiment [5] (setting [8]), 62%; in experiment [5] (at 50.0 µM), 5%; in experiment [6] (setting [7]), 28%; in experiment [6] (setting [8]), 63%; in experiment [6] (at 50.0 µM), 38.2%.
With `CCc1ccccc1NC(=O)C(=O)C(C#N)c1c(Cl)cccc1Cl` (configuration not stated), the growth inhibition is -8% in experiment [1] (setting [7]); -2% in experiment [1] (setting [8]); -26.7% in experiment [1] (at 50.0 µM); 2% in experiment [2] (setting [7]); 1% in experiment [2] (setting [8]); 8.8% in experiment [2] (at 50.0 µM). Further, the growth inhibition in experiment [3] (setting [7]) is -17%; in experiment [3] (setting [8]), -33%; in experiment [3] (at 50.0 µM), 20.7%; in experiment [4] (setting [7]), -6%; in experiment [4] (setting [8]) it was 4%; in experiment [4] (at 50.0 µM), -28.7%. Also, the growth inhibition in experiment [5] (setting [7]) was 1%; in experiment [5] (setting [8]) it was 0%; in experiment [5] (at 50.0 µM), 12.2%; in experiment [6] (setting [7]) it was 0%; in experiment [6] (setting [8]), -1%; in experiment [6] (at 50.0 µM) it was 14.7%.
For `O=c1c2ccccc2sc2c1c(N(CCO)CCO)cc1ccccc12`, the growth inhibition in experiment [1] (setting [7]) was 45%; in experiment [1] (setting [8]) it was 94% (active); in experiment [1] (at 50.0 µM) it was 97.5% (active); in experiment [2] (setting [7]) it was 6%; in experiment [2] (setting [8]) it was 94% (active); in experiment [2] (at 50.0 µM) it was 95.8% (active). Moreover, the growth inhibition in experiment [3] (setting [7]) is 12%; in experiment [3] (setting [8]), 93% (active); in experiment [3] (at 50.0 µM), 97.9% (active); in experiment [4] (setting [7]) it was -7%; in experiment [4] (setting [8]), 78% (active); in experiment [4] (at 50.0 µM), 96.2% (active). For the same compound, the growth inhibition in experiment [5] (setting [7]) was -5%; in experiment [5] (setting [8]), 93% (active); in experiment [5] (at 50.0 µM), 96.8% (active); in experiment [6] (setting [7]), 19%; in experiment [6] (setting [8]), 95% (active); in experiment [6] (at 50.0 µM), 97.6% (active).
With `C(=[CH]/[Sn]([c]1ccccc1)([c]1ccccc1)[c]1ccccc1)/c1ccccc1`, the growth inhibition in experiment [1] (setting [7]) is 96% (active); in experiment [1] (setting [8]), 88% (active); in experiment [1] (at 50.0 µM), 94.8% (active); in experiment [2] (setting [7]), 95% (active); in experiment [2] (setting [8]), 94% (active); in experiment [2] (at 50.0 µM), 98.4% (active). The growth inhibition was 98% (active) in experiment [3] (setting [7]); 92% (active) in experiment [3] (setting [8]); 96.2% (active) in experiment [3] (at 50.0 µM); 92% (active) in experiment [4] (setting [7]); 86% (active) in experiment [4] (setting [8]); 95% (active) in experiment [4] (at 50.0 µM). Further, the growth inhibition is 97% (active) in experiment [5] (setting [7]); 85% (active) in experiment [5] (setting [8]); 99.2% (active) in experiment [5] (at 50.0 µM); 97% (active) in experiment [6] (setting [7]); 84% (active) in experiment [6] (setting [8]); 94.1% (active) in experiment [6] (at 50.0 µM).
Regarding `CN(C)c1ccc(C=Nc2ccc(OCCCCCCCCCCC(=O)O)cc2)cc1`, the growth inhibition is 100% (active) in experiment [1] (setting [7]); 100% (active) in experiment [1] (setting [8]); 82.5% (active) in experiment [1] (at 50.0 µM); 100% (active) in experiment [2] (setting [7]); 99% (active) in experiment [2] (setting [8]); 59.9% in experiment [2] (at 50.0 µM). Besides, the growth inhibition in experiment [3] (setting [7]) was 77% (active); in experiment [3] (setting [8]), 86% (active); in experiment [3] (at 50.0 µM) it was 76.7% (active); in experiment [4] (setting [7]), 77% (active); in experiment [4] (setting [8]), 92% (active); in experiment [4] (at 50.0 µM) it was 75% (active). Further, the growth inhibition in experiment [5] (setting [7]) was 73% (active); in experiment [5] (setting [8]), 84% (active); in experiment [5] (at 50.0 µM), 84.5% (active); in experiment [6] (setting [7]), 100% (active); in experiment [6] (setting [8]), 100% (active); in experiment [6] (at 50.0 µM) it was 71.5% (active).
For the compound `O=[n+]1c2c(n([O-])c3ccc4ccccc4c31)-c1cccc3cccc-2c13`, the growth inhibition was 1% in experiment [1] (setting [7]); 7% in experiment [1] (setting [8]); 2.4% in experiment [1] (at 50.0 µM); -1% in experiment [2] (setting [7]); -3% in experiment [2] (setting [8]); 15.2% in experiment [2] (at 50.0 µM). For the same compound, the growth inhibition in experiment [3] (setting [7]) is -4%; in experiment [3] (setting [8]), -5%; in experiment [3] (at 50.0 µM), 11.1%; in experiment [4] (setting [7]), 3%; in experiment [4] (setting [8]), -7%; in experiment [4] (at 50.0 µM) it was 55.9%. Also, the growth inhibition in experiment [5] (setting [7]) was -1%; in experiment [5] (setting [8]), -9%; in experiment [5] (at 50.0 µM), 19.7%; in experiment [6] (setting [7]), -2%; in experiment [6] (setting [8]), 1%; in experiment [6] (at 50.0 µM) it was -5.75%.
In the case of `O=C([O-])C[n+]1c(/C=C/c2ccccc2)ccc2ccccc21`, the growth inhibition is -2% in experiment [1] (setting [7]); 69% in experiment [1] (setting [8]); 37.1% in experiment [1] (at 50.0 µM); -3% in experiment [2] (setting [7]); 87% (active) in experiment [2] (setting [8]); 5.35% in experiment [2] (at 50.0 µM). Further, the growth inhibition in experiment [3] (setting [7]) was -6%; in experiment [3] (setting [8]) it was 92% (active); in experiment [3] (at 50.0 µM), 28.9%; in experiment [4] (setting [7]), -3%; in experiment [4] (setting [8]), 85% (active); in experiment [4] (at 50.0 µM), 13.9%. Further, the growth inhibition in experiment [5] (setting [7]) is 2%; in experiment [5] (setting [8]), 84% (active); in experiment [5] (at 50.0 µM), 6.8%; in experiment [6] (setting [7]) it was 0%; in experiment [6] (setting [8]), 94% (active); in experiment [6] (at 50.0 µM), 32.3%.
Turning to `COc1ccc(COCCOCc2nc(C#N)c(N)o2)cc1`, the growth inhibition in experiment [1] (setting [7]) was 16%; in experiment [1] (setting [8]), 8%; in experiment [1] (at 50.0 µM), 43.3%; in experiment [2] (setting [7]) it was 13%; in experiment [2] (setting [8]), 9%; in experiment [2] (at 50.0 µM), 12.1%. In addition, the growth inhibition in experiment [3] (setting [7]) is 16%; in experiment [3] (setting [8]), 5%; in experiment [3] (at 50.0 µM), -25.1%; in experiment [4] (setting [7]), 16%; in experiment [4] (setting [8]) it was 11%; in experiment [4] (at 50.0 µM) it was -16.8%. Moreover, the growth inhibition in experiment [5] (setting [7]) was 22%; in experiment [5] (setting [8]) it was 12%; in experiment [5] (at 50.0 µM) it was -31.7%; in experiment [6] (setting [7]) it was 10%; in experiment [6] (setting [8]) it was 4%; in experiment [6] (at 50.0 µM), -1.6%.
As to `CN(CN(C)N=Nc1ccc(Cl)cc1)CN(C)N=Nc1ccc(Cl)cc1`, the growth inhibition in experiment [1] (setting [7]) is -14%; in experiment [1] (setting [8]) it was 9%; in experiment [1] (at 50.0 µM), -3.1%; in experiment [2] (setting [7]), 3%; in experiment [2] (setting [8]) it was -8%; in experiment [2] (at 50.0 µM), -1.75%. The growth inhibition in experiment [3] (setting [7]) was -24%; in experiment [3] (setting [8]), 4%; in experiment [3] (at 50.0 µM), 4.7%; in experiment [4] (setting [7]), -6%; in experiment [4] (setting [8]) it was -2%; in experiment [4] (at 50.0 µM) it was 19.9%. Besides, the growth inhibition is 0% in experiment [5] (setting [7]); 4% in experiment [5] (setting [8]); -0.7% in experiment [5] (at 50.0 µM); -12% in experiment [6] (setting [7]); 3% in experiment [6] (setting [8]); 9.7% in experiment [6] (at 50.0 µM).

Values taken from PubChem BioAssay (NCI).
